# “And” between values parts separate entries of the source, which are not always exact repeats. Equal entries are not always repeated. Where two headings read alike, the source gives them in different places.
# Assays:
# [1] = tested on: STK16; details: n = 1
# [2] = tested on: STK33; details: concentration: 1 μM, replicates: in singlicate; n = 1
# [3] = tested on: STK35; details: concentration: 1 μM, replicates: in singlicate; n = 1
# [4] = tested on: STK36; details: concentration: 1 μM, replicates: in singlicate; n = 1
# [5] = tested on: STK39; details: n = 1
# [6] = tested on: SYK; details: n = 1
# [7] = tested on: SgK110; details: n = 1
# [8] = tested on: T1, TAK1; details: concentration: 1 μM, replicates: in singlicate; n = 1
# T1 construct: gene MAP3K7
# [9] = tested on: TAOK1; details: concentration: 1 μM, replicates: in singlicate; n = 1
# [10] = tested on: TAOK2; details: concentration: 1 μM, replicates: in singlicate; n = 1
# [11] = tested on: TAOK3; details: concentration: 1 μM, replicates: in singlicate; n = 1
# [12] = tested on: TBK1; details: n = 1
# [13] = tested on: TEC; details: concentration: 1 μM, replicates: in singlicate; n = 1
# [14] = tested on: TESK1; details: concentration: 1 μM, replicates: in singlicate; n = 1
# [15] = tested on: TGFBR1; details: n = 1
# [16] = tested on: TGFBR2; details: concentration: 1 μM, replicates: in singlicate; n = 1
# [17] = tested on: TIE1; details: n = 1
# [18] = tested on: T2, TIE2; details: concentration: 1 μM, replicates: in singlicate; n = 1
# T2 construct: gene TEK
# [19] = tested on: TLK1; details: n = 1
# [20] = tested on: TLK2; details: concentration: 1 μM, replicates: in singlicate; n = 1
# [21] = concentration: 1 μM, replicates: in singlicate
# [22] = concentration: 1 μM,replicates: in singlicate, 1 µM
# 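Further: KINOMEscan kinase panel screen.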
smiles,measurement,setting,value
COc1cc2ncn(-c3cc(OCC4CCCO4)c(C(N)=O)s3)c2cc1OC (stereo not shown) [GSK204607],%Inh,[1]; [21],5%
same,%Inh,[2],0%
same,%Inh,[3],90%
same,%Inh,[4],0%
same,%Inh,[5]; [21],0%
same,%Inh,[6]; [21],12%
same,%Inh,[7]; [21],0%
same,%Inh,[8],18%
same,%Inh,[9],0%
same,%Inh,[10],0%
same,%Inh,[11],0%
same,%Inh,[12]; [21],23%
same,%Inh,[13],0%
same,%Inh,[14],0%
same,%Inh,[15]; [21],4%
same,%Inh,[16],0%
same,%Inh,[17]; [21],0%
same,%Inh,[18],0%
same,%Inh,[19]; [21],0%
same,%Inh,[20],11%
O=c1cc(N2CCOCC2)nc2n(Cc3cccc(Cl)c3Cl)ccn12 [GSK2286295],%Inh,[1]; [21],5%
same,%Inh,[2],0%
same,%Inh,[3],0%
same,%Inh,[4],43%
same,%Inh,[5]; [21],0%
same,%Inh,[6]; [21],32%
same,%Inh,[7]; [21],0%
same,%Inh,[8],5%
same,%Inh,[9],0%
same,%Inh,[10],0%
same,%Inh,[11],0%
same,%Inh,[12]; [21],19%
same,%Inh,[13],0%
same,%Inh,[14],1%
same,%Inh,[15]; [21],0%
same,%Inh,[16],0%
same,%Inh,[17]; [21],0%
same,%Inh,[18],0%
same,%Inh,[19]; [21],0%
same,%Inh,[20],0%
Cc1ccc(C(=O)Nc2ccc(Nc3ccnc4cc(-c5ccccn5)ccc34)cc2O)cc1.Cl [GW440146],%Inh,[1]; [21],22%
same,%Inh,[2],0%
same,%Inh,[3],0%
same,%Inh,[4],0%
same,%Inh,[5]; [21],0%
same,%Inh,[6]; [21],21%
same,%Inh,[7]; [21],0%
same,%Inh,[8],0%
same,%Inh,[9],0%
same,%Inh,[10],0%
same,%Inh,[11],0%
same,%Inh,[12]; [21],0%
same,%Inh,[13],13%
same,%Inh,[14],13%
same,%Inh,[15]; [21],3%
same,%Inh,[16],26%
same,%Inh,[17]; [21],19%
same,%Inh,[18],0%
same,%Inh,[19]; [21],0%
same,%Inh,[20],0%
Cc1csc(-c2nc(Nc3ccncc3)c3ccccc3n2)n1 [GW869640],%Inh,[1]; [21],17%
same,%Inh,[2],18%
same,%Inh,[3],0%
same,%Inh,[4],0%
same,%Inh,[5]; [21],0%
same,%Inh,[6]; [21],2%
same,%Inh,[7]; [21],8%
same,%Inh,[8],25%
same,%Inh,[9],36%
same,%Inh,[10],16%
same,%Inh,[11],29%
same,%Inh,[12]; [21],37%
same,%Inh,[13],9%
same,%Inh,[14],13%
same,%Inh,[16],88%
same,%Inh,[17]; [21],36%
same,%Inh,[18],21%
same,%Inh,[19]; [21],0%
same,%Inh,[20],1%
Cc1cc(-c2ccc3c(c2)CC[C@@H](N[C@@H](C)c2ccccc2)C3)cnc1N.Cl [GW412617],%Inh,[1]; [21],22%
same,%Inh,[2],7%
same,%Inh,[3],10%
same,%Inh,[4],0%
same,%Inh,[5]; [21],1%
same,%Inh,[6]; [21],35%
same,%Inh,[7]; [21],0%
same,%Inh,[8],42%
same,%Inh,[9],14%
same,%Inh,[10],0%
same,%Inh,[11],14%
same,%Inh,[12]; [21],11%
same,%Inh,[13],1%
same,%Inh,[14],11%
same,%Inh,[15]; [21],0%
same,%Inh,[16],20%
same,%Inh,[17]; [21],35%
same,%Inh,[18],0%
same,%Inh,[19]; [21],4%
same,%Inh,[20],0%
CSc1nn2c(=O)cc(N3CCOCC3)nc2n1Cc1cccc(C(F)(F)F)c1C [GSK2363608],%Inh,[1]; [22],23% and 13%
same,%Inh,[2],0%
same,%Inh,[3],0%
same,%Inh,[4],0%
same,%Inh,[5]; [22],8% and 13%
same,%Inh,[6]; [22],30% and 26%
same,%Inh,[7]; [22],0% and 6%
same,%Inh,[8],0%
same,%Inh,[9],0%
same,%Inh,[10],0%
same,%Inh,[11],0%
same,%Inh,[12]; [22],20% and 5%
same,%Inh,[13],7%
same,%Inh,[14],19%
same,%Inh,[15]; [22],11% and 17%
same,%Inh,[16],0%
same,%Inh,[17]; [22],0% and 2%
same,%Inh,[18],0%
same,%Inh,[19]; [22],8% and 0%
same,%Inh,[20],0%
Cc1cccc(-c2nc(C)cc(Nc3ccncc3)n2)n1 [GSK257997],%Inh,[1]; [21],2%
same,%Inh,[2],0%
same,%Inh,[3],0%
same,%Inh,[4],0%
same,%Inh,[5]; [21],0%
same,%Inh,[6]; [21],34%
same,%Inh,[7]; [21],0%
same,%Inh,[8],24%
same,%Inh,[9],0%
same,%Inh,[10],0%
same,%Inh,[11],0%
same,%Inh,[12]; [21],15%
same,%Inh,[13],0%
same,%Inh,[14],15%
same,%Inh,[15]; 1 µM,100%
same,%Inh,[16],4%
same,%Inh,[17]; [21],0%
same,%Inh,[18],8%
same,%Inh,[19]; [21],8%
same,%Inh,[20],0%
